A word on the inhibition: it is the relative decrease from the control value, in per cent.

The results in this text go back to PubChem BioAssay.

Where “and” joins values, the source holds several entries; their conditions need not be identical. Identical values can stand only once. Calls of active or inactive are those of the source. The rule behind the calls is not given here.

One test has as its system Botulinum neurotoxin type F light chain protease (Clostridium botulinum). Put plainly: Clostridium botulinum type F light chain protease inhibitors, microsphere substrate cleavage, validation (AID 588459). The conditions noted are these: multiplex microsphere protease substrate cleavage assay, flow cytometry; at 10 µM; hits give high values. In general terms: In flow cytometry, cells or beads pass a laser one at a time.
For `COc1ccc(-c2cc(=Nc3ccc(C)cc3)c3ccccc3o2)cc1`, the inhibition is -2.2% (inactive). In the case of `Cc1oc2c(CN3CCCC3)c(O)ccc2c(=O)c1-c1ccc(Cl)cc1`, the inhibition is -1.2% (inactive). The same measure, in the same setting: the value for `Cc1ccc2c(c1)c(=O)c1c3n2CCN(C(=O)CCl)C3CC1` (stereo unspecified) was -11.4% (inactive). As to `C=C(C)c1nc2cc(OC)c(OC)cc2c(=O)o1`, the inhibition was -7.9% (inactive).

For `O=C(CS(=O)(=O)Cc1ccccc1)NCc1ccc2c(c1)OCO2`, the inhibition is 1.6% (inactive). Regarding `COc1ccc(NC(=O)CC(c2ccccc2)c2ccco2)cc1` (stereo unspecified), the inhibition is 2.3% (inactive). For the compound `Cn1c(=O)c2c(ncn2Cc2ccccc2)n(C)c1=O`, the inhibition is 3.3% (inactive). Regarding `CC1(C)S[C@@H]2[C@H](NC(=O)[C@H](N)c3ccccc3)C(=O)N2[C@H]1C(=O)O`, the inhibition is 2.6% (inactive) and -3.6% (inactive). On to `CC1(C)CC(=O)C(C2(O)C(=O)Nc3ccccc32)CO1` (stereo unspecified), for which the inhibition was -0.1% (inactive). The same measure, in the same setting: then `CC1=C/C(=N\N=C2\NC(=O)C(CC(=O)Nc3ccccc3F)S2)CC(C)(C)C1` (stereo unspecified), with -1.1% (inactive). As for `CN1CC2CCCC3(C1)C(=O)NC1(CCCCC1)N=C23` (stereo unspecified), the inhibition was 2.2% (inactive). For the compound `CCCN1C[C@H](CSC)C[C@@H]2c3cccc4[nH]cc(c34)C[C@H]21`, the inhibition was -8.5% (inactive).

On to `Nc1cccc2nc3ccccc3cc12`, for which the inhibition was 4% (inactive). In the case of `NCCc1cnc[nH]1`, the inhibition is 0.7% (inactive) and 3.1% (inactive).

Consider `Cc1ccc2nc(N=C(N)N)nc(C)c2c1`, for which the inhibition is 3.2% (inactive). The same measure, in the same setting: the value for `CCCc1c(OCCCCc2nn[nH]n2)ccc(C(C)=O)c1O` was -1.3% (inactive); that for `Cc1nonc1CN(C)C(=O)c1ccc(OC2CCN(Cc3ccccn3)CC2)cc1` was 0% (inactive); that for `Cc1cc(=O)c2c(O)c(O)ccc2o1` was 1.8% (inactive). For the compound `CC12CCC(C(=O)N3CCCCC3)([C@H](Br)C1=O)C2(C)C` (stereo partly specified), the inhibition is -3.4% (inactive).

Turning to `CC1(C)O[C@@H]2C[C@H]3[C@@H]4CCC5=CC(=O)C=C[C@]5(C)[C@@]4(F)[C@@H](O)C[C@]3(C)[C@]2(C(=O)CO)O1`, the inhibition is -2.6% (inactive).

For `COc1ccc(C(=O)OCc2cc3cccc(C)c3[nH]c2=O)cc1`, the inhibition is 0.3% (inactive).

`CC(C)C(=O)Nc1cccnc1`: the inhibition was -1.8% (inactive).

The target in a further test is Botulinum neurotoxin type A (Clostridium botulinum) (UniProt P0DPI0). As to the kind of experiment: BoNT/A light chain protease inhibitors, biochemical, multiplex microsphere flow cytometry, validation set (AID 588460). Particulars: at 10 µM, hits give high values.
Sequence of Botulinum neurotoxin type A (Clostridium botulinum) (P0DPI0 whole entry, looked up): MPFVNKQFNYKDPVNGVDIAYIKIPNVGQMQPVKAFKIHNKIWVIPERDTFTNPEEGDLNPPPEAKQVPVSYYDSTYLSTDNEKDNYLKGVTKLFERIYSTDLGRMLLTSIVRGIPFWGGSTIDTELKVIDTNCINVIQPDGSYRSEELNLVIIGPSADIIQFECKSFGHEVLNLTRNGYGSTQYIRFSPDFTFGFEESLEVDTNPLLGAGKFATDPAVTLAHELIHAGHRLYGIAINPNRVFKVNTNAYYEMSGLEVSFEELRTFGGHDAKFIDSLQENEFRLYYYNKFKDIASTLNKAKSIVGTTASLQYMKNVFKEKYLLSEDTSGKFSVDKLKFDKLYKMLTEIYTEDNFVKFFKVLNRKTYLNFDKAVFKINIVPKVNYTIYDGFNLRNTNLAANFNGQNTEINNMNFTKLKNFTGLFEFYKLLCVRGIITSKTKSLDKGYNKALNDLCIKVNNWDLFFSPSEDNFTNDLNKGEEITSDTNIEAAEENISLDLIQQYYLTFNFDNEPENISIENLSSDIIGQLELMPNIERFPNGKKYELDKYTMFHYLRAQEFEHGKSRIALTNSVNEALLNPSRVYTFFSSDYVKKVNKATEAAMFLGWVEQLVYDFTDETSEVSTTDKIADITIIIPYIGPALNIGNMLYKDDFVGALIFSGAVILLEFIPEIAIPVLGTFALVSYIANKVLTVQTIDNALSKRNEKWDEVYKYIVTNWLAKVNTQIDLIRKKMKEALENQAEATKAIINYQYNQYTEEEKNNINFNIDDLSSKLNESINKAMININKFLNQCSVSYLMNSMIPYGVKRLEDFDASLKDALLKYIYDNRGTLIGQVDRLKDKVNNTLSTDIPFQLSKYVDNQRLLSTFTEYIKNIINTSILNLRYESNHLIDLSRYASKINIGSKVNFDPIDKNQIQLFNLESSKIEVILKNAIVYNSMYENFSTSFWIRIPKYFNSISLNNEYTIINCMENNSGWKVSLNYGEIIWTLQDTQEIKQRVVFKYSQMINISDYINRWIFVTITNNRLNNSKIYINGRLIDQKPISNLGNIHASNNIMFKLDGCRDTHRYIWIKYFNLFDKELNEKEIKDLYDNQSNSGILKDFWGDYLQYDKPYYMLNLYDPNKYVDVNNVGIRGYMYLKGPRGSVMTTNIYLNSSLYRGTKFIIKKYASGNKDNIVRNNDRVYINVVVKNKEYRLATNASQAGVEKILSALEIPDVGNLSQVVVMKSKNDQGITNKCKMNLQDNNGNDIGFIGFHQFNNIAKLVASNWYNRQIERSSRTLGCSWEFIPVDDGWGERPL
Consider `CC(=O)c1c(C)[nH]c(C(=O)OCc2ccccc2)c1C`, for which the inhibition is 0.8% (inactive).

As to `C=C1C2(C(=O)Nc3ccc(SC(F)F)cc3)CCC(C2)C1(C)C` (stereo unspecified), the inhibition was -0.9% (inactive). As to `CCNC(=O)c1c(N)sc2c1CCCCC2`, the inhibition was -0.9% (inactive).

On to `C(=C\c1ccc2ccccc2n1)/c1ccccc1`, for which the inhibition is 0.8% (inactive). Turning to `CC12CN3CC(C)(CN(C1)C3c1ccc([N+](=O)[O-])o1)C2` (stereo unspecified), the inhibition was -1.4% (inactive). On to `O=C(CN1C(=O)/C(=C/c2cccc(Br)c2)SC1=S)Nc1cccnc1`, for which the inhibition was -0.3% (inactive). For the compound `COc1cc2c(cc1O)CCN(C(=O)c1ccco1)C2C` (stereo unspecified), the inhibition is 1% (inactive).

Consider `CC(CCc1ccccc1)NCC(O)c1ccc(O)c(C(N)=O)c1` (stereo unspecified), for which the inhibition is -1.4% (inactive). As to `COc1c(C=O)c(CCN(C)C(=O)c2ccc(F)cc2)cc2c1OCO2`, the inhibition was -1.5% (inactive).

Regarding `O=c1ccc2c(o1)/C(=C/C=C(Cl)Cl)CCC2`, the inhibition is -0.6% (inactive). In the case of `CCOC(=O)c1c(C)oc2cc(Br)c(OC(C)C(=O)OCC)cc12` (stereo unspecified), the inhibition was 0.5% (inactive). Take `CCC(=O)Oc1ccc(C(=O)Nc2ccc([N+](=O)[O-])cc2)cc1`: the inhibition was -0.2% (inactive).

Consider `CC(C)CC(=O)OC1C(N2CCOCC2)c2c(ccc(/C=C/C(=O)N3CCOCC3)c2O)OC1(C)C` (stereo unspecified), for which the inhibition was -0.5% (inactive). Same read-out and setting: then `C/C=C/c1ccc(OCCCCN2CC(C)CC(C)C2)c(OC)c1` (stereo unspecified), with -0.5% (inactive). As to `CC(C)OC(=O)CC1C(=O)NCCN1C(=S)NC(=O)c1cccs1` (stereo unspecified), the inhibition is -1.7% (inactive). For `COc1ccc(/C=C\c2nc(=O)c3ccccc3o2)cc1`, the inhibition is -0.8% (inactive). Regarding `Cc1ccccc1OCC(O)CN1CCN(C)CC1` (stereo unspecified), the inhibition was -0.4% (inactive). Turning to `COc1ccc(-c2cc(=Nc3ccc(C)cc3)c3ccccc3o2)cc1`, the inhibition is -0.6% (inactive). Consider `Cc1oc2c(CN3CCCC3)c(O)ccc2c(=O)c1-c1ccc(Cl)cc1`, for which the inhibition was -0.3% (inactive).

With `Cc1ccc2c(c1)c(=O)c1c3n2CCN(C(=O)CCl)C3CC1` (stereo unspecified), the inhibition was -1.3% (inactive). For the compound `C=C(C)c1nc2cc(OC)c(OC)cc2c(=O)o1`, the inhibition was -1.3% (inactive). For the compound `O=C(CS(=O)(=O)Cc1ccccc1)NCc1ccc2c(c1)OCO2`, the inhibition is 0.1% (inactive). On to `COc1ccc(NC(=O)CC(c2ccccc2)c2ccco2)cc1` (stereo unspecified), for which the inhibition is 0.9% (inactive). `Cn1c(=O)c2c(ncn2Cc2ccccc2)n(C)c1=O`: the inhibition was 3% (inactive). On to `CC1(C)S[C@@H]2[C@H](NC(=O)[C@H](N)c3ccccc3)C(=O)N2[C@H]1C(=O)O`, for which the inhibition was 2.2% (inactive) and -0.7% (inactive).

With `CC1(C)CC(=O)C(C2(O)C(=O)Nc3ccccc32)CO1` (stereo unspecified), the inhibition was -1.6% (inactive).

With `CC1=C/C(=N\N=C2\NC(=O)C(CC(=O)Nc3ccccc3F)S2)CC(C)(C)C1` (stereo unspecified), the inhibition is 0.8% (inactive). Regarding `CN1CC2CCCC3(C1)C(=O)NC1(CCCCC1)N=C23` (stereo unspecified), the inhibition was -0.6% (inactive).

Turning to `CCCN1C[C@H](CSC)C[C@@H]2c3cccc4[nH]cc(c34)C[C@H]21`, the inhibition is -1.6% (inactive). The same measure, in the same setting: the value for `Nc1cccc2nc3ccccc3cc12` was 2.3% (inactive). Same read-out and setting: the value for `NCCc1cnc[nH]1` was -1.5% (inactive). Turning to `Cc1ccc2nc(N=C(N)N)nc(C)c2c1`, the inhibition is -0.2% (inactive). Still for that read-out and setting: then `CCCc1c(OCCCCc2nn[nH]n2)ccc(C(C)=O)c1O`, with -4% (inactive). On to `Cc1nonc1CN(C)C(=O)c1ccc(OC2CCN(Cc3ccccn3)CC2)cc1`, for which the inhibition is -1.4% (inactive). As for `Cc1cc(=O)c2c(O)c(O)ccc2o1`, the inhibition was 2.5% (inactive).

`CC12CCC(C(=O)N3CCCCC3)([C@H](Br)C1=O)C2(C)C` (stereo partly specified): the inhibition is -1.3% (inactive). With `CC1(C)O[C@@H]2C[C@H]3[C@@H]4CCC5=CC(=O)C=C[C@]5(C)[C@@]4(F)[C@@H](O)C[C@]3(C)[C@]2(C(=O)CO)O1`, the inhibition was -3.3% (inactive).

For the compound `COc1ccc(C(=O)OCc2cc3cccc(C)c3[nH]c2=O)cc1`, the inhibition was 0.7% (inactive). Turning to `CC(C)C(=O)Nc1cccnc1`, the inhibition is 0.9% (inactive).
